Data on two compounds can be found in PubChem BioAssay (EPA / NIEHS).

In assay [1] the test system is chicken Androgen Receptor (AR), gene 422165. In words: ATG_chAR_XSP1: Attagene TRANS-FACTORIAL Multi-Species (XSP1) HepG2 Assay for chicken Androgen Receptor (AR) (AID 2283768). As to the method:
(§1) ATG_XSP1_multi-species_TRANS is a cell-based, multiplexed assay created by modifying the existing Attagene TRANS-FACTORIAL system to include a panel of nuclear receptors from some or all the following species: human (Homo sapiens), mouse (Mus musculus), frog (Xenopus laevis), zebrafish (Danio rerio), chicken (Gallus gallus), and turtle (Chrysemys picta). The ECOTOX-FACTORIAL format uses HepG2, a human liver cell line, with measurements taken at 24 hours after chemical dosing in a 24-well plate. Xsp1 included 3 nM 6-alpha-fluorotestosterone to partially stimulate the androgen receptor.ATG_chAR_XSP1 is one of 29 assay components measured or calculated from the ATG_XSP1_multi-species_TRANS assay. It is designed to make measurements of mRNA induction, a form of inducible reporter, as detected with fluorescence intensity signals by Reverse transcription polymerase chain reaction (RT-PCR) and Capillary electrophoresis technology.The assay endpoint ATG_chAR_XSP1 was analyzed in the positive analysis fitting direction relative to DMSO as the negative control and baseline of activity. […] Furthermore, this assay endpoint can be referred to as a primary readout, because this assay has produced multiple assay endpoints where this one serves a reporter gene function. […]

Assay [2] has as its system frog Androgen Receptor (AR), gene 399456. In words: ATG_frAR_XSP1: Attagene TRANS-FACTORIAL Multi-Species (XSP1) HepG2 Assay for frog Androgen Receptor (AR) (AID 2283770).
The subject of assay [3] is zebrafish Androgen Receptor (AR), gene 100005148. Kind of assay: ATG_zfAR_XSP1: Attagene TRANS-FACTORIAL Multi-Species (XSP1) HepG2 Assay for zebrafish Androgen Receptor (AR) (AID 2283771). The essentials: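 Gain-of-signal versus DMSO was measured as reporter transcripts quantified by RT-PCR, fluorescent labelling and capillary electrophoresis after 24 h chemical exposure. The cells were HepG2 expressing a chimeric zebrafish AR-GAL4, co-stimulated with 3 nM 6-alpha-fluorotestosterone.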

Assay [4] has as its target zebrafish Estrogen Receptor (ESR1), esr1 (gene 259252) (UniProt P57717). Kind of assay: ATG_zfER1_XSP1: Attagene TRANS-FACTORIAL Multi-Species (XSP1) HepG2 Assay for zebrafish Estrogen Receptor (ESR1) (AID 2283772). The gist of the method: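 HepG2 cells were transiently transfected with multiplexed GAL4-UAS reporter units driven by chimeric NR-GAL4 proteins, dosed for 24 h with 3 nM 6-alpha-fluorotestosterone present, and reporter mRNA quantified by RT-PCR and capillary electrophoresis versus DMSO.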

For assay [5], the system named is zebrafish Estrogen Receptor (ESR2B), gene 317733. In words: ATG_zfER2b_XSP1: Attagene TRANS-FACTORIAL Multi-Species (XSP1) HepG2 Assay for zebrafish Estrogen Receptor (ESR2B) (AID 2283773). As to the method:
as §1, with “receptor.ATG_zfER2b_XSP1” for “receptor.ATG_chAR_XSP1”, “ATG_zfER2b_XSP1” for “ATG_chAR_XSP1”

Assay [6] relates to frog Estrogen Receptor (ESR2), gene 100174814. In words: ATG_frER2_XSP1: Attagene TRANS-FACTORIAL Multi-Species (XSP1) HepG2 Assay for frog Estrogen Receptor (ESR2) (AID 2283774). The essentials: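 Reporter mRNA from a multiplexed TRANS system, measured by RT-PCR with fluorescent labelling and capillary electrophoresis, 24 hours after chemical exposure. Human HepG2 liver cells carried exogenous frog ER-Gal4 chimera; medium included 3 nM 6-alpha-fluorotestosterone; increases versus DMSO analysed.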

For assay [7], the system named is frog Estrogen Receptor (ESR1), gene 398734. Kind of assay: ATG_frER1_XSP1: Attagene TRANS-FACTORIAL Multi-Species (XSP1) HepG2 Assay for frog Estrogen Receptor (ESR1) (AID 2283777). The gist of the method: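 HepG2 cells transiently transfected with GAL4-UAS reporter units and frog ER–Gal4 chimera were dosed for 24 h with 3 nM 6-alpha-fluorotestosterone present. Reporter mRNA was measured by RT-PCR and capillary electrophoresis; gain of signal fitted versus DMSO.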

Assay [8] concerns zebrafish Estrogen Receptor (ESR2A), gene 317734. Kind of assay: ATG_zfER2a_XSP1: Attagene TRANS-FACTORIAL Multi-Species (XSP1) HepG2 Assay for zebrafish Estrogen Receptor (ESR2A) (AID 2283778). The gist of the method: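 Reporter transcripts were quantified by RT-PCR, 6-FAM labelling, HpaI digestion and capillary electrophoresis after 24 h dosing. The cells were HepG2 transiently carrying a zebrafish ER2a–Gal4 construct plus multiplexed UAS reporters; medium contained 3 nM 6-alpha-fluorotestosterone.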

The target in assay [9] is chicken Estrogen Receptor (ESR1), ESR1 (gene 396099) (UniProt P06212). Kind of assay: ATG_chERa_XSP1: Attagene TRANS-FACTORIAL Multi-Species (XSP1) HepG2 Assay for chicken Estrogen Receptor (ESR1) (AID 2283779). As for the experimental part: as §1, with “receptor.ATG_chERa_XSP1” for “receptor.ATG_chAR_XSP1”, “ATG_chERa_XSP1” for “ATG_chAR_XSP1”

Records with an inconclusive call do not appear. The source made the active and inactive calls. How the source made its calls: active means hit-call score of the fitted dose curve at least 0.9, where 1 is the maximum; inconclusive means response in the unintended direction; inactive means score below 0.9.

chicken Estrogen Receptor (ESR1), ESR1 (gene 396099), sequence (P06212 whole entry, looked up): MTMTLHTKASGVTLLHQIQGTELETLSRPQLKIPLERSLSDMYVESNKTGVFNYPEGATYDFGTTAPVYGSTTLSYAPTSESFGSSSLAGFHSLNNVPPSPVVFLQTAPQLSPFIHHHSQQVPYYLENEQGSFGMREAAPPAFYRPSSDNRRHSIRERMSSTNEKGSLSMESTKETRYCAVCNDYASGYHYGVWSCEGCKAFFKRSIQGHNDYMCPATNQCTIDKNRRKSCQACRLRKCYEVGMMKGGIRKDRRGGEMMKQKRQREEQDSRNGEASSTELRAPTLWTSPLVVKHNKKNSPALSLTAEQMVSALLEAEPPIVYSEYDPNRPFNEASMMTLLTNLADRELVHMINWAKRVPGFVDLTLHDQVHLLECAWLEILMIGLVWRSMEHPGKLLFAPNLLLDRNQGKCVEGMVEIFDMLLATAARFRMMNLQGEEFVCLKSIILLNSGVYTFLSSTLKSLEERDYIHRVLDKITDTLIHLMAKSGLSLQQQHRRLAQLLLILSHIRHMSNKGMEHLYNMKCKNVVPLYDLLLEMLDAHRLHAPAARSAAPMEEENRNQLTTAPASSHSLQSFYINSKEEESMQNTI
zebrafish Estrogen Receptor (ESR1), esr1 (gene 259252), sequence (P57717 whole entry, looked up, the tested form may be a part): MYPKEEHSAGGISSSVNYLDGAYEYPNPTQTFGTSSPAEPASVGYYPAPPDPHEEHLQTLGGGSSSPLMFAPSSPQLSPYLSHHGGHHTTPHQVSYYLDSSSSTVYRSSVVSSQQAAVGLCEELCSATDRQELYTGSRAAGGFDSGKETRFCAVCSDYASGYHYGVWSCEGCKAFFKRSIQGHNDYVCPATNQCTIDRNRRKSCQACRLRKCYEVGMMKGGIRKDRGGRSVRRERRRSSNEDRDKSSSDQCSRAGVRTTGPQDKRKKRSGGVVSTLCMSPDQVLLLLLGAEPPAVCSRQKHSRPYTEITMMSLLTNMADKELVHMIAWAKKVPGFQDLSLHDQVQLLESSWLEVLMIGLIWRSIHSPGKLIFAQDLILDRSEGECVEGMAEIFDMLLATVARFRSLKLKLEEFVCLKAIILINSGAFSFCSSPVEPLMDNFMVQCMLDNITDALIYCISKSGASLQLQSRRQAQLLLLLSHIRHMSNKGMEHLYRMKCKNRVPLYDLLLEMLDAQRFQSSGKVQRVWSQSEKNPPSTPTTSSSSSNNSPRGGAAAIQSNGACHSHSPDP

With `O=C(c1ccccc1)c1ccc(O)cc1O`, the AC50 in assay [1] was 1980 nM (active); in assay [2], 3280 nM (active); in [4] it was 4200 nM (active); in assay [5], 2700 nM (active); in [6] it was 1050 nM (active); in assay [7] it was 652 nM (active). Besides, the AC50 in assay [8] was 1650 nM (active); in assay [9], 1550 nM (active). Moreover, in assay [3], the result was inactive.

`C[C@]12CC[C@H]3C(=CCc4cc(O)ccc43)[C@@H]1CCC2=O`: the AC50 in assay [4] is 23.1 nM (active); in assay [5], 17.2 nM (active); in assay [6] it was 19.6 nM (active); in [7], 20.2 nM (active); in assay [8], 13.9 nM (active); in assay [9], 6.59 nM (active).

What is called AC50 is the midpoint of the concentration-response curve, whichever way the signal moves.
